“And” between values parts separate entries of the source, which are not always exact repeats. Equal entries are not always repeated. Some structures have more than one record in an assay (separate samples or runs), and their calls can disagree. The source made the active and inactive calls. The calls were made as follows: active = hit-call score of the fitted dose curve at least 0.9, where 1 is the maximum; inactive = score below 0.9.
read-out: Interleukin-1 alpha (IL1a), IL1A (gene 3552); experiment: BSK_LPS_IL1a: BioMAP Diversity Plus: LPS Assay for Interleukin-1 alpha (IL1a) Biomarker Activity (AID 2283080); details: primary human HUVEC with PBMC; actives raise or lower the signal
Protocol: BSK_LPS is a cell-based, multiplexed-readout assay that uses umbilical vein endothelium and peripheral blood mononuclear cells, a human vascular primary cell co-culture, with measurements taken at 24 hours after chemical dosing in a 96-well plate.BSK_LPS_IL1a is an assay component measured in the BSK_LPS assay. It measures IL-a antibody related to regulation of gene expression using ELISA technology.Data from the assay component BSK_LPS_IL1a was analyzed into 1 assay endpoint. This assay endpoint, BSK_LPS_IL1a, was analyzed with bidirectional fitting relative to DMSO as the negative control and baseline of activity. Using a type of binding reporter, gain or loss-of-signal activity can be used to understand changes in the signaling as they relate to the gene IL1A. Furthermore, this assay endpoint can be referred to as a primary readout, because this assay has produced multiple assay endpoints where this one serves a signaling function. To generalize the intended target to other relatable targets, this assay endpoint is annotated to the cytokine intended target family, where the subfamily is interleukins.
The levels of cell surface (or secreted, indicated by the prefix "s") biomarker endpoints were measured by ELISA. Overt cytotoxicity to cells in confluent adherent cultures (all systems other than the BT system) was assessed by measuring total protein levels using sulforhodamine B (SRB) staining in parallel cultures at the time of biomarker measurements, indicated as SRB endpoints. For proliferation assays for adherent cell types, individual cell types are cultured at sub-confluence and relative cell numbers quantified by SRB staining at time points optimized for each system (48 h: 3C and CASM3C systems; 72 h: BT and HDF3CGF systems; 96 h: SAg system). SRB was performed by staining cells with 0.1% SRB after fixation with 10% TCA and reading wells at 560 nm.Viability and proliferation of PBMC (T cells) was quantified by Alamar Blue reduction for the SAg and BT systems. For PBMC viability (referred to as PBMC Cytotoxicity within the assay endpoint names), cells were plated (75,000/well in a 96-well plate) and then chemical samples added for 1 h before addition of activators, SEB and TSST-1 (20 ng/mL final concentration each). Cells were incubated for 90 h. Then, Alamar Blue (20 uL/well) (Invitrogen, Cat DAL1100) was added for 6 h, and the plates were read with a fluorescence microplate reader at 546/580 nm (excitation/emission). For PBMC proliferation, cells were plated and activated as above but incubated for only 16 h prior to addition of Alamar Blue. Plates were read after 6 h.

Structure (SMILES) | outcome | AC50
C=CC(=O)OCCC(F)(F)C(F)(F)C(F)(F)C(F)(F)F | inactive | –
CN(C(=O)C(F)(F)C(F)(F)C(F)(F)F)[Si](C)(C)C | inactive | –
O=S(=O)(OCC(F)(F)F)C(F)(F)C(F)(F)C(F)(F)C(F)(F)F | inactive | 30 µM (active)
C=CC(=O)OCC(F)(F)C(F)(F)C(F)(F)COC(=O)C=C | – | 15.5 µM (active) and 12.1 µM (active)
O=S(=O)(O)CCC(F)(F)C(F)(F)C(F)(F)C(F)(F)C(F)(F)C(F)(F)C(F)(F)C(F)(F)F | – | 47.3 µM (active) and 44.8 µM (active)
CCOC(=O)CC(=O)C(F)(F)C(F)(F)F | inactive | –
OCC(F)(F)C(F)(F)C(F)(F)C(F)(F)C(F)(F)C(F)(F)CO | inactive | –
O=S(=O)(Cl)C(F)(F)C(F)(F)C(F)(F)C(F)(F)C(F)(F)C(F)(F)C(F)(F)C(F)(F)F | inactive | –
O=C=NCc1cccc(CN=C=O)c1 | inactive | –
CCN=C1C=CC(=C(c2ccc(N(CC)CC)cc2)c2ccc(N(CC)CC)cc2)c2ccccc21 | – | 2.54 µM (active) and 1.43 µM (active)
Nc1cc([N+](=O)[O-])cc(Cl)c1O | inactive | –
CC(C)(C)c1cc(CCC(=O)NCCCCCCNC(=O)CCc2cc(C(C)(C)C)c(O)c(C(C)(C)C)c2)cc(C(C)(C)C)c1O | inactive | –
CNS(=O)(=O)C(F)(F)C(F)(F)C(F)(F)C(F)(F)C(F)(F)C(F)(F)C(F)(F)C(F)(F)F | inactive | 5.38 µM (active)
O=C(O)C(F)(F)C(F)(F)C(F)(F)C(=O)O | inactive | –
CO[Si](C)(CCC(F)(F)C(F)(F)C(F)(F)C(F)(F)C(F)(F)C(F)(F)F)OC | inactive | –
NCC(F)(F)C(F)(F)C(F)(F)C(F)(F)C(F)(F)C(F)(F)F | inactive | –
COC(F)(C(F)F)C(F)(F)F (stereo not given) | inactive | –
C[C@]12CC[C@H]3C(=CCc4cc(O)ccc43)[C@@H]1CCC2=O | inactive | –
NC(=O)C(F)(F)C(F)(F)C(F)(F)C(F)(F)C(F)(F)C(F)(F)C(F)(F)F | inactive | –

Structure (SMILES) | outcome | AC50
O=S(=O)(O)CCC(F)(F)C(F)(F)C(F)(F)C(F)(F)F | inactive | –
O=C(F)C1(F)C(F)(F)C(F)(F)C(F)(F)C(F)(F)C1(F)F | inactive | –
OCC(F)(F)C(F)(F)C(F)(F)CO | inactive | –
NC(=O)C(F)(F)C(F)(F)C(F)(F)C(F)F | inactive | –
CCN(CC)c1ccc2c(c1)Oc1cc(N(CC)CC)ccc1C21OC(=O)c2ccccc21 | inactive | –
FC(F)(F)C(F)(F)C(F)(F)C(F)(F)C(F)(F)C(F)(F)C(F)(F)CCI | inactive | –
Cc1cc(C)c(O)c(C(C)(C)C)c1 | – | 32.7 µM (active)
FC(F)(F)C(F)(F)C(F)(F)CC1CO1 (stereo not given) | inactive | –
NC(=O)C(F)(F)C(F)(F)C(F)(F)F | inactive | –
Cc1cc(O)c(C(C)(C)C)cc1C(C)(C)C | – | 5.31 µM (active)
Cc1ccc(O)c(-n2nc3ccccc3n2)c1 | inactive | –
OCC(F)(F)C(F)(F)C(F)(F)C(F)(F)C(F)(F)C(F)(F)C(F)(F)C(F)(F)CO | inactive | –
OC(O)C(F)(F)C(F)(F)F | inactive | –
C=CC(=O)OCC(F)(F)C(F)(F)C(F)(F)C(F)(F)C(F)(F)C(F)(F)C(F)(F)C(F)F | inactive | –
NCC(F)(F)C(F)(F)C(F)(F)C(F)(F)C(F)(F)C(F)(F)C(F)(F)C(F)(F)F | inactive | –
O=C(c1ccccc1)c1ccc(O)cc1O | inactive | –
O=C(O)C(F)(F)C(F)(F)C(F)(F)OC(F)(C(F)(F)F)C(F)(F)F | inactive | –
NC(=O)C(F)(F)C(F)(F)C(F)(F)C(F)(F)C(N)=O | inactive | –
CCN(CCO)S(=O)(=O)C(F)(F)C(F)(F)C(F)(F)C(F)(F)C(F)(F)C(F)(F)C(F)(F)C(F)(F)F | – | 23.7 µM (active) and 5.83 µM (active)
